Drawing on PubChem BioAssay AID1117283 (Broad Institute, 2014), this text covers outcome for 25 molecules.

Results with a measured potency or affinity are listed apart. Active and inactive are the calls of the source.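 The calls were made as follows: active = fluorescent signal decreased by at least 40%; inconclusive = no clear call, values can overlap the other calls; inactive = the rest, including activity opposite to the expected direction.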

A short description of the test: fibronectin fibrillogenesis inhibitors in fibroblasts, dose response, AH1F cells, Alexa488-fibronectin fluorescence, cherry-pick, set 2 (AID 1117283).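 Also: AH1F fibroblasts given Alexa488-labelled fibronectin at 24 nM final.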 To be noted: Alexa488-fibronectin deposition fluorescence, overnight; series mostly up to 35 µM.
Consider `CSc1ccccc1C(=O)C1CCCN(C(=O)CCc2cccnc2)C1` (stereo not given), for which the molecule was classed as inactive. Next, `CO[C@H]1CN(C)C(=O)c2ccc(NC(=O)c3ccc(-c4ccccc4)cc3)cc2OC[C@H](C)NC[C@H]1C`: “inactive”; `C[C@H]1CN([C@@H](C)CO)C(=O)c2cc(NC(=O)C3CCCCC3)ccc2O[C@@H]1CN(C)Cc1ccc(-c2ccccc2)cc1`: “inactive”; `CO[C@H]1CN(C)C(=O)c2ccc(NC(=O)Nc3ccc(Cl)c(Cl)c3)cc2OC[C@H](C)NC[C@@H]1C`: “inactive”. With `O=C(c1cccnc1)N1C[C@@H]2[C@H](c3ccccc31)[C@@H](CO)N2CC1CCCC1`, the molecule was classed as inactive. In the case of `CO[C@H]1CN(C)C(=O)c2cc(NC(=O)Nc3ccc(Cl)c(Cl)c3)ccc2OC[C@@H](C)NC[C@H]1C`, the call was inactive. As for `Cc1cc(C)c(S(=O)(=O)Nn2cnnc2)c(C)c1`, the entry is “inactive”; as for `CO[C@@H]1CN(C)C(=O)c2cc(NC(=O)Nc3cc(Cl)cc(Cl)c3)ccc2OC[C@H](C)NC[C@H]1C`, “inactive”. As for `CCOC(=O)c1cnc(SCc2nc(N)nc(Nc3ccc(OC)cc3)n2)nc1N`, the entry is “inactive”.

With `O=C(c1cccnc1)N1C[C@H]2[C@@H](c3ccccc31)[C@@H](CO)N2CC1CCCC1`, the molecule was classed as inactive. As for `CO[C@H]1CN(C)C(=O)c2cc(NC(=O)Nc3ccc(C(F)(F)F)cc3)ccc2OC[C@H](C)NC[C@H]1C`, the entry is “inactive”; as for `O=C(OCC(O)C(O)COC(=O)c1ccccc1)c1ccccc1` (stereo not given), “inactive”; as for `O=C(Nc1ccccc1F)N1C[C@H]2[C@@H](c3ccccc31)[C@@H](CO)N2C(=O)C1CC1`, “inactive”. As for `CC(C)Cc1nnc(NC(=O)CSc2nc(N)cc(=O)[nH]2)s1`, the entry is “inactive”; as for `N#Cc1ccc(-c2ccc3c(c2)[C@H]2[C@H](CCN2S(=O)(=O)c2cccc(F)c2)[C@H](CO)N3)cc1`, “inactive”.

Consider `Cc1ccn2cc(-c3ccc(NC(=O)c4ccco4)cc3)nc2c1`, for which the result was inactive. Next, `CCCCOc1ccc(C(C)NC(=O)C2CCCN(S(=O)(=O)CCC)C2)cc1` (stereo not given): “inactive”; `C[C@@H]1CN([C@H](C)CO)C(=O)c2cccc(NC(=O)Nc3ccc(C(F)(F)F)cc3)c2O[C@H]1CN(C)C(=O)Nc1cccc2ccccc12`: “inactive”. Next, `CO[C@H]1CN(C)C(=O)c2cc(NC(=O)Nc3ccc(Cl)c(Cl)c3)ccc2OC[C@H](C)NC[C@H]1C`: “inactive”; `Cc1ccc(O)c(-c2cc(-c3cccc(Br)c3)n[nH]2)c1`: “inactive”. In the case of `CC(=O)Nc1cccc(-c2ccnc3c2CC(C)(C(=O)Nc2cccc(C(F)(F)F)c2)O3)c1` (stereo not given), the molecule was called inactive. Next, `c1ccc2[nH]c(SCc3cn4cccnc4n3)nc2c1`: “inactive”. Next, `COc1ccc(CCNC(=O)C2CCN(Cc3nc(-c4ccccc4F)oc3C)CC2)cc1OC`: “inactive”; `O=C(Nc1ccc(Cl)cc1)N1C[C@H]2[C@@H](c3ccccc31)[C@H](CO)N2CC1CCCC1`: “inactive”.

For the molecule `Nc1c(C(=O)NCc2ccco2)nnn1Cc1ccccc1`, the outcome was inactive.
